High-throughput results (PubChem)
The list is not random: actives were taken first. Their share in the collection is about 9.4%.
ELG1 genotox: genotoxicity induction in ELG1-luciferase HEK293T cells | HEK293T ELG1-luciferase reporter, luminescence, 16 h | Potency, µM (doses to about 46 µM), without a hit: at the highest dose activity change, positive = activation, hits mostly activators | 1.3% of 330,000 active | AID 504466; also: % of control where 0% means no effect; nearly all actives have a fitted effect of over 60% in size
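Luminescence read-out: rising ELG1-luciferase signal, reflecting elevated ELG1 protein under genetic stress, flags genotoxic compounds. Cells were treated for 16 hr at 37 °C before ONE-Glo detection.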
ELG1 DNA repair: ELG1-dependent DNA repair inhibition; HEK293T ELG1-luciferase reporter, luminescence, 16 h; DNA damage induced by 5-fluorouridine; Potency, µM (top dose mostly 46.1 µM), for the others: at the top dose activity change, negative = inhibition, hits mostly inhibitors; 2.3% of 330,000 active; AID 504467; also: % is scaled to controls: 0 for no effect and ±100 for the full control effect; nearly all actives have a fitted effect of over 55% in size
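Quantitative HTS, concentration-response format. 2,000 cells/well co-treated with 5-fluorouridine and compound, 16 hr in 5% CO2 at 37 °C; ONE-Glo luminescence read after 30 min.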
FLuc counter: firefly luciferase modulation, counter-screen for miR-21 project; P08659; purified FLuc, Km substrates, luminescence inhibition; Potency, µM (doses to about 57.5 µM), without a hit: at the top dose activity change, negative = inhibition, actives largely listed as inhibitors; 6.9% of 360,000 active; AID 588342;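 also: plate controls were vehicle for no effect and reference inhibitor for full effect; nearly all actives have a fitted effect of over 55% in size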
Target sequence (P08659 whole entry, looked up): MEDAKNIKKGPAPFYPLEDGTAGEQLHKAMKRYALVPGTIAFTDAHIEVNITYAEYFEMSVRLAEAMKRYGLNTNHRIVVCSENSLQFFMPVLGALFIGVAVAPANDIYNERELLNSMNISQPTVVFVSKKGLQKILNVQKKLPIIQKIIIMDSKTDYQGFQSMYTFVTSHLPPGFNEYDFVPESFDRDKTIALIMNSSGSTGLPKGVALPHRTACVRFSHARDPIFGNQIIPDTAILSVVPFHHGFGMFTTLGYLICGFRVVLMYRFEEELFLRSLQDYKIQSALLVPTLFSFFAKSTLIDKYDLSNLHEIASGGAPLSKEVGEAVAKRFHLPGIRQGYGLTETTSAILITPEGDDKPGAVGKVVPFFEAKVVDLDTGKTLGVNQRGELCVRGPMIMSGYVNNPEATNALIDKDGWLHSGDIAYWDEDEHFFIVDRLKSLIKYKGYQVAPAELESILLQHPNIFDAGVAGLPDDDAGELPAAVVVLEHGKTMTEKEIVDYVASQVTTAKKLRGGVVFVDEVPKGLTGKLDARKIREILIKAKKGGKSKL
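Purified P. pyralis luciferase (10nM final) with 10uM D-luciferin and 10uM ATP (Km levels) in 50mM Tris acetate pH 7.5, 10mM Mg acetate, 0.01% Tween-20, 0.05% BSA; qHTS 6-point titration, ~60 µM downward; luminescence read.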
SMN2 splice up: enhancers of SMN2 splice variant expression | 2.8% of 210,000 active | Potency, µM (top dose mostly 46.1 µM), for the others: top-dose activity change, positive = activation, usual class: activators | HEK293 SMN2-luciferase splicing reporter, luminescence, 30-36 h; also: % of control where 0% means no effect; nearly all actives have a fitted effect of over 55% in size
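HEK293 cells carry an SMN2 […]–luciferase reporter in which exon 7 inclusion puts luciferase in frame. Cells were plated 10-12 h before compound addition, then incubated 30-36 h at 37C. ONE-Glo luminescence was read; sodium butyrate at 4.5 mM final served as control.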
NPC1 promoter act: NPC1 promoter activation | Huh7 NPC1 promoter luciferase reporter, 24 h | Potency, µM (highest dose often 9.22 µM), without a hit: at the highest dose activation, most hits filed as activators | 2.4% of 320,000 active; also: % of control where 0% means no effect; nearly all actives have a fitted effect of over 60% in size
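Readout is luciferase luminescence, reflecting NPC1 promoter activation in stably transfected Huh7 cells after 24 h compound exposure at 37 °C in reduced-serum medium with 10% FBS.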
Rab9 prom act: Rab9 promoter activation | 2.8% of 320,000 active | Potency, µM (series often up to 9.22 µM), for inactives: at the highest dose activation, negative = inhibition, hits mostly activators | Huh7 Rab9 promoter-luciferase reporter, luminescence, 24 h; also: % of control where 0% means no effect; nearly all actives have a fitted effect of over 60% in size
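Cells were plated at 1500 per well in reduced-serum medium with 10% FBS and left 2 h. Compound in DMSO was then added for 24 h at 37 °C. Reporter signal was read by luminescence after 10 min with luciferase detection reagent.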
Starred values were filed as active, the others as inactive; ? = inconclusive; / = not tested or not shown; [ ] = remark or other dose. Calls follow the shape of the dose curve; as a rule, active = well fitted curve in the direction sought with a large enough effect; inconclusive = small, poorly fitted or top-dose-only effect, or another doubt; inactive = no such curve, though single readings can be large; an effect the other way counts as inactive or inconclusive. Potency is read from the fitted curve at half-maximal effect.

SMILES | ELG1 genotox | ELG1 DNA repair | FLuc counter | SMN2 splice up | NPC1 promoter act | Rab9 prom act
CCN(CC)c1ccc(NC(=O)c2ccc3c(c2)c(C)c(C)n3C)cc1 | 1% | ? | 9.5µM* | -28% | -4% | 1%
Cc1nc2c(-c3ccc(F)cc3)cnn2c(N)c1-c1ccccc1 | 0.58µM* | ? | 0.24µM* | / | -4% | 3%
CCOC(=O)C1C(=O)C=C(Nc2ccccc2F)CC1c1ccccc1 (centres undefined) | 12% | ? | 17µM* | ? | ? | ?
CCn1c(SCc2c(F)cccc2Cl)nc(=O)c2c(C(=O)OC)cc(C3CC3)nc21 | / | / | -15% | / | / | /
COc1ccc2c(c1)cc1c(=O)n(CC(=O)NC3CC3)nc(C)n12 | / | / | 3% | -4% | / | /
COc1cccc(/C=C2\SC(=S)N(C(C)C(=O)NC3C=CS(=O)(=O)C3)C2=O)c1 (centres undefined) | 9% | 3% | ? | / | -6% | 12%
O=C(CCN1C(=O)/C(=C\C=C\c2ccccc2)SC1=S)Nc1cccc(C(=O)O)c1 | ? | ? | 0.95µM* | / | 3.2µM* | ?
C=CCn1c(SCC(=O)NNC(=S)Nc2ccccc2)nnc1-c1ccccc1 | 4% | -6% | -1% | / | -6% | -1%
Cc1ccc(Cn2c(C(=O)O)c(CNCc3cccs3)c3ccc(C)cc32)cc1 | / | / | 3% | / | / | /
COc1ccc(C(=O)NNC(=S)NC(=O)/C=C/c2cccs2)cc1 | 21µM* | ? | 2.7µM* | / | 3.5µM* | 3.5µM*
O=C(Nc1nc2cc3c(cc2s1)OCCO3)c1ccco1 | ? | ? | 0.11µM* | / | ? | 0.79µM*
Cc1ccc(-c2cnc(SCC(=O)N3CCCc4ccccc43)n2C)cc1 | 0% | 1% | 19µM* | -9% | -4% | -5%
O=C(N/N=C\c1cn(-c2ccccc2)nc1-c1ccccc1)c1ccc(Br)o1 | -21% | ? | ? | -79% | 0% | 13%
Cc1cccc(NC(=O)/C=C/c2ccc(Cl)cc2)n1 | 1% | ? | 1.1µM* | 3.5µM* | 4µM* | 2.2µM*
COc1cc(C=O)c(Br)cc1OC1CCCC1 | 0% | -1% | 3% | -9% | -2% | 0%
CCCC[C@]12Cc3cc(C#N)ccc3C(O1)c1c(c3cc(F)ccc3oc1=O)O2 | / | / | 0%[11.5 µM] | / | 0%[1.84 µM] | -13%[1.84 µM]
Cc1cccc(NC(=O)c2ccccc2NC(=O)CCC(=O)O)c1 | -1% | 4% | 2% | 8% | 0% | 0%
COc1ccc(N=c2ssnc2Cl)cc1 | 2% | 9% | ? | -5% | 4% | 5%
CCCn1nnc(NC(=O)c2ccc3c(c2)OCO3)n1 | ? | ? | 19µM* | / | 2.8µM* | 1.6µM*
CCn1c2ccccc2c2cc(CN3CCN(Cc4ccc(Cl)cc4)CC3)ccc21 | / | / | 2% | -10% | / | /
COc1cc(/C=C2\C(=O)ON=C2c2ccccc2)cc(Br)c1O | 18% | -1% | ? | / | -11% | -13%
O=C(CCCN1C(=O)/C(=C/c2ccccc2Cl)SC1=S)Nc1cccnc1 | -10% | ? | 13µM* | / | -22% | -32%
Cc1ccc(C(=O)N/N=C/c2ccc3c(c2)OCO3)o1 | ? | ? | 6µM* | 13µM* | 3.2µM* | 2.8µM*
CCOc1ccc(S(=O)(=O)N(C(=O)c2ccncc2)c2ccc3oc(C)c(C(=O)OC)c3c2)cc1 | / | / | -1% | -60% | / | /
O=C(N/N=C/c1cccc2ccccc12)c1ccc(CN2CCOCC2)cc1 | -8% | -25% | 17µM* | / | -4% | 1%
SMILES | ELG1 genotox | ELG1 DNA repair | FLuc counter | SMN2 splice up | NPC1 promoter act | Rab9 prom act
CC(C)CNC(=O)COC(=O)c1c2c(nc3ccccc13)/C(=C/c1cccs1)CC2 | -11% | ? | 5.4µM* | / | -29% | -7%
O=c1c2c3c(sc2nc2n1CCCCC2)C(O)CCC3 (centres undefined) | ? | ? | ? | / | ? | 2.8µM*
O=c1c2ccccc2nc(-c2ccco2)n1-c1nc2ccccc2s1 | 6% | -10% | 15µM* | -14% | 7% | 5%
Nc1ccc(-c2cn3cccnc3n2)cc1 | 13% | ? | ? | 31% | 24% | ?
CCCCC(=O)N1CCCC(c2nc(-c3cccc(OC)c3)no2)C1 (centres undefined) | 14% | ? | 17µM* | / | ? | ?
CC(C)c1ccc(/C=C/C(=O)Nc2nncs2)cc1 | ? | ? | 0.76µM* | 18µM* | 0.89µM* | 0.5µM*
O=C(C1CCCN(S(=O)(=O)c2cccc3nsnc23)C1)N1CC=C(c2ccccc2)CC1 (centres undefined) | -12% | ? | 2% | -50% | -1% | -1%
CCSc1nnc(-c2cccnc2)n1-c1ccc(Cl)c(C)c1 | 2% | 6% | 1% | -12% | -1% | -3%
Cc1cc(NC(=O)CSc2nc(CCC3CCCC3)nc3ccccc23)no1 | -19% | ? | 5% | -52% | -1% | -6%
COc1ccc(-c2cn3c(n2)sc2cc(C(=O)Nc4cccc(SC)c4)ccc23)cc1 | / | / | -13% | / | / | /
CCOC(=O)CSC1=NC(=O)/C(=C\c2ccc(OC(C)=O)cc2)S1 | ? | ? | 19µM* | 19% | -7% | -8%
COc1ccc(NC(=O)c2oc3ccccc3c2NC(=O)C23CC4CC(CC(C4)C2)C3)c(OC)c1 | / | / | -3% | -3% | / | /
CC(=NCC(=O)O)c1ccccc1 | / | / | / | -3%[9.22 µM] | / | /
COc1ccc(-c2csc3ncnc(N4CCN(S(=O)(=O)c5cccs5)CC4)c23)cc1 | -4% | ? | 0% | / | 0% | 0%
Nc1c(C(=O)Nc2ccccc2Br)sc2nc(-c3cccs3)ccc12 | / | / | / | -6% | / | /
COc1ccc(C(=O)Oc2ccc3c(-c4ccc(OC)cc4)cc(=O)oc3c2)cc1 | / | / | / | -8% | / | /
COc1ccc(C(=O)Nc2sc3c(c2C(=O)NCc2ccco2)CCCC3)cc1OC | 5% | 16µM* | 1% | -5% | -10% | -5%
O=C(c1ccco1)N1CCC2(CC1)CN(c1ccccc1)C2 | / | / | / | -37% | / | /
COc1cccc(-c2csc(NC(=O)Oc3ccccc3)n2)c1 | 21% | ? | 12µM* | -6% | 25% | 1%
Cc1cc(C)cc(NC(=O)C(NS(=O)(=O)c2cccc3nsnc23)c2ccccc2)c1 (centres undefined) | / | / | ? | 15% | / | /
Cc1ccc(C=Nc2ccccc2C#N)s1 | 9% | ? | 1.3µM* | 3% | 0% | 0%
CCOc1ccc(Cl)cc1S(=O)(=O)n1nnc2ccccc21 | -5% | -10% | 0%[2.3 µM] | 25µM* | -2% | -6%
COc1cc2c(cc1OC)C1O[C@](CCCCN3C(=O)c4ccccc4C3=O)(C2)Oc2c1c(=O)oc1ccccc21 | / | / | -4%[11.5 µM] | / | 1%[1.84 µM] | -5%[1.84 µM]
CC(C)Cc1nnc(NC(=O)c2ccc(N3CCCC3=O)cc2)s1 | 0% | 12% | -8% | / | 0% | -4%
COc1cc(/C=N/N=C(\N)c2nonc2N)ccc1O | ? | ? | 21µM* | 17% | 12% | 20%
